Data taken from PubChem BioAssay (EPA / NIEHS).
Several values for one entry are separate records, joined by “and”; a condition that tells them apart may be missing. Equal values may be shown once. Records with an inconclusive call do not appear. More than one record can exist for a structure, and the calls need not agree. Activity calls are given as the source filed them. Rule for the calls, unless noted: active = hit-call score of the fitted dose curve at least 0.9, where 1 is the maximum; inactive = score below 0.9.

Assays:
[1] = read-out: Interleukin-8 (IL8), CXCL8 (gene 3576); experiment: BSK_3C_IL8: BioMAP Diversity Plus: 3C Assay for Interleukin-8 (IL8) Biomarker Activity (AID 2283020); settings: primary human endothelial cells (HUVEC); actives raise or lower the signal
Summary of the method: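 Human vascular endothelial cells (umbilical vein) in the 3C system; IL-8 level detected by ELISA at 24 h post-dose, with DMSO as baseline.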

[2] = read-out: Monokine induced gamma interferon (MIG), CXCL9 (gene 4283); experiment: BSK_3C_MIG: BioMAP Diversity Plus: 3C Assay for Monokine induced gamma interferon (MIG) Biomarker Activity (AID 2283021); settings: primary human endothelial cells (HUVEC); actives raise or lower the signal;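 for AC50: MIG protein level measured by immunoassay in the treated endothelial cultures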
Summary of the method: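 After 24 h of treatment, human umbilical vein endothelial cultures (3C system) had their MIG biomarker level determined by ELISA, with DMSO serving as negative control.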

[3] = BSK_3C_SRB: Viability Assessment in the BioMAP Diversity Plus: 3C Assay (AID 2283023); settings: primary human endothelial cells (HUVEC);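 note: fitted both ways against DMSO so a hit may be signal rise or drop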
Summary of the method: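 Human umbilical vein endothelial cells in the 3C system, treated 24 h. Total protein measured by 0.1% sulforhodamine B staining after 10% TCA fixation, read at 560 nm; bidirectional fit versus DMSO.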

[4] = read-out: Matrix Metallopeptidase 1 (MMP1), MMP1 (gene 4312); experiment: BSK_BE3C_MMP1: BioMAP Diversity Plus: BE3C Assay for Matrix Metallopeptidase 1 (MMP1) Biomarker Activity (AID 2283024); settings: primary human bronchial epithelial cells; actives raise or lower the signal
Summary of the method: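 Dose cells, wait 24 h, run MMP1 ELISA; cells are human bronchial epithelial primaries. Both increases and decreases relative to DMSO counted.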

[5] = BSK_3C_Vis: BioMAP Diversity Plus: 3C Assay for Morphology Visualization (AID 2283025); settings: primary human endothelial cells (HUVEC);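 note: fitted both ways so gain or loss versus DMSO counts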;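 for AC50: light microscopy image of cell morphology used as background control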
Summary of the method: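 Endothelial cells from human umbilical vein were treated with test chemicals for 24 h and inspected by light microscopy for changes in cell conformation.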

[6] = read-out: Pselectin, SELP (gene 6403); experiment: BSK_4H_Pselectin: BioMAP Diversity Plus: 4H Assay for Pselectin Biomarker Activity (AID 2283026); settings: primary human endothelial cells (HUVEC); actives raise or lower the signal
Summary of the method: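 Human vascular endothelium from umbilical vein; P-selectin measured by ELISA at 24 h post-dose, with cytotoxicity checked by sulforhodamine B total-protein staining in parallel cultures (0.1% SRB after 10% TCA fixation, read at 560 nm).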

[7] = BSK_4H_SRB: Viability Assessment in the BioMAP Diversity Plus: 4H Assay (AID 2283027); settings: primary human endothelial cells (HUVEC);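 note: cells exposed to compound for 24 h before staining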;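 for AC50: curves fitted both ways versus DMSO so AC50 may be loss or gain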
Summary of the method: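 Human umbilical vein endothelial cells, 24 h after chemical dosing; total protein measured by 0.1% sulforhodamine B staining after 10% TCA fixation, read at 560 nm. Bidirectional fitting against DMSO.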

[8] = BSK_BE3C_SRB: Viability Assessment in the BioMAP Diversity Plus: BE3C Assay (AID 2283028); settings: primary human bronchial epithelial cells
Summary of the method: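 Human bronchial epithelial primary cells in confluent culture, 24 h after chemical dosing; total protein by 0.1% SRB staining after 10% TCA fixation, read at 560 nm. Bidirectional fitting versus DMSO baseline.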

[9] = read-out: Urokinase-type plasminogen activator receptor (uPAR), PLAUR (gene 5329); experiment: BSK_4H_uPAR: BioMAP Diversity Plus: 4H Assay for Urokinase-type plasminogen activator receptor (uPAR) Biomarker Activity (AID 2283030); settings: primary human endothelial cells (HUVEC); actives raise or lower the signal
Summary of the method: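 Human umbilical vein endothelial cells in the 4H system, 24 h after chemical dosing. Cell-surface uPAR measured by ELISA, fitted in both directions versus DMSO; cytotoxicity checked by SRB total protein in parallel cultures.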

[10] = read-out: Human Leukocyte Antigen - DR isotype (HLADR), HLA-DRA (gene 3122); experiment: BSK_BE3C_HLADR: BioMAP Diversity Plus: BE3C Assay for Human Leukocyte Antigen - DR isotype (HLADR) Biomarker Activity (AID 2283032); settings: primary human bronchial epithelial cells; actives raise or lower the signal
Summary of the method: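 Signal came from an ELISA for HLA-DR in human bronchial epithelial primary cells harvested 24 h after treatment; gain- and loss-of-signal fitting used DMSO controls as reference.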

[11] = read-out: Interferon-gamma inducible Protein 10 (IP10), CXCL10 (gene 3627); experiment: BSK_BE3C_IP10: BioMAP Diversity Plus: BE3C Assay for Interferon-gamma inducible Protein 10 (IP10) Biomarker Activity (AID 2283034); settings: primary human bronchial epithelial cells; actives raise or lower the signal
Summary of the method: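 Using primary human bronchial epithelial cultures, the assay captures IP-10 by ELISA one day (24 h) after exposure. Parallel SRB staining of total protein flags overt cytotoxicity. Fits run bidirectionally relative to DMSO.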

[12] = read-out: Monokine induced gamma interferon (MIG), CXCL9 (gene 4283); experiment: BSK_BE3C_MIG: BioMAP Diversity Plus: BE3C Assay for Monokine induced gamma interferon (MIG) Biomarker Activity (AID 2283035); settings: primary human bronchial epithelial cells; actives raise or lower the signal
Summary of the method: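 Primary human bronchial epithelial cells treated for 24 h; MIG levels measured by ELISA, fitted bidirectionally versus DMSO. Parallel SRB total-protein staining assessed cytotoxicity.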

[13] = read-out: Plasminogen activator inhibitor-1 (PAI1), SERPINE1 (gene 5054); experiment: BSK_BE3C_PAI1: BioMAP Diversity Plus: BE3C Assay for Plasminogen activator inhibitor-1 (PAI1) Biomarker Activity (AID 2283037); settings: primary human bronchial epithelial cells; actives raise or lower the signal
Summary of the method: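 PAI-1 biomarker levels in treated human bronchial epithelial cells are determined by ELISA at 24 h. Both increases and decreases relative to DMSO are fitted.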

[14] = read-out: urokinase plasminogen activator (uPA), PLAU (gene 5328); experiment: BSK_BE3C_uPA: BioMAP Diversity Plus: BE3C Assay for urokinase plasminogen activator (uPA) Biomarker Activity (AID 2283038); settings: primary human bronchial epithelial cells; actives raise or lower the signal;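 note: uPA protein level quantified by ELISA in cell cultures; uPA read one day after compound addition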
Summary of the method: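 Primary human bronchial epithelial cells, uPA measured by ELISA 24 h after dosing. Bidirectional change relative to DMSO; cytotoxicity checked in parallel cultures by sulforhodamine B total-protein staining.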

[15] = read-out: Urokinase-type plasminogen activator receptor (uPAR), PLAUR (gene 5329); experiment: BSK_BE3C_uPAR: BioMAP Diversity Plus: BE3C Assay for Urokinase-type plasminogen activator receptor (uPAR) Biomarker Activity (AID 2283039); settings: primary human bronchial epithelial cells; actives raise or lower the signal;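 note: cells exposed to compound for one day before measurement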
Summary of the method: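 A uPAR ELISA serves as the readout, taken 24 h after treating primary human bronchial epithelial cells. Responses in either direction are fitted against DMSO, which defines baseline activity.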

[16] = read-out: Interleukin-6 (IL6), IL6 (gene 3569); experiment: BSK_CASM3C_IL6: BioMAP Diversity Plus: CASM3C Assay for Interleukin-6 (IL6) Biomarker Activity for (AID 2283040); settings: primary human coronary artery smooth muscle cells; actives raise or lower the signal
[17] = biological target: human Vitamin D Receptor (VDR), VDR (gene 7421) (UniProt P11473); experiment: ATG_VDR_TRANS: Attagene TRANS-FACTORIAL HepG2 Assay for human Vitamin D Receptor (VDR) (AID 2283022; active = hit-call score of the fitted dose curve at least 0.9, where 1 is the maximum)
Summary of the method: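 HepG2 cells were transiently transfected with GAL4-UAS reporter units and a chimeric VDR-Gal4 construct, then dosed for 24 hours. Reporter mRNA was quantified by RT-PCR, fluorescent labeling, HpaI digestion and capillary electrophoresis; gain of signal analysed vs DMSO.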

[18] = read-out: Vascular cell adhesion molecule 1 (VCAM1), VCAM1 (gene 7412); experiment: BSK_4H_VCAM1: BioMAP Diversity Plus: 4H Assay for Vascular cell adhesion molecule 1 (VCAM1) Biomarker Activity (AID 2283033); settings: primary human endothelial cells (HUVEC); actives raise or lower the signal;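 note: cell-surface VCAM-1 protein measured by ELISA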
Summary of the method: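 Endpoint derived from bidirectional fitting against DMSO controls of VCAM-1 ELISA signal in umbilical vein endothelial cells sampled at 24 h following treatment.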

[19] = read-out: Thrombomodulin, THBD (gene 7056); experiment: BSK_3C_Thrombomodulin: BioMAP Diversity Plus: 3C Assay for Thrombomodulin Biomarker Activity (AID 2283029); settings: primary human endothelial cells (HUVEC); actives raise or lower the signal
Summary of the method: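 Thrombomodulin ELISA, human primary HUVEC, 24 h post-dose; data fitted in both directions relative to DMSO.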

[20] = read-out: Vascular endothelial growth factor receptor 2 (Homo sapiens) (UniProt P35968); experiment: BSK_4H_VEGFRII: BioMAP Diversity Plus: 4H Assay for Vascular endothelial growth factor receptor 2 (VEGFR2) Biomarker Activity (AID 2283031); settings: primary human endothelial cells (HUVEC); actives raise or lower the signal
Summary of the method: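 Primary human umbilical vein endothelial cells (4H system), 24 h exposure; cell-surface VEGFR2 measured by ELISA. Bidirectional fitting versus DMSO; cytotoxicity checked in parallel by SRB total-protein staining.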

Measured: AC50

human Vitamin D Receptor (VDR), VDR (gene 7421), sequence (P11473 whole entry, looked up, the tested form may be a part): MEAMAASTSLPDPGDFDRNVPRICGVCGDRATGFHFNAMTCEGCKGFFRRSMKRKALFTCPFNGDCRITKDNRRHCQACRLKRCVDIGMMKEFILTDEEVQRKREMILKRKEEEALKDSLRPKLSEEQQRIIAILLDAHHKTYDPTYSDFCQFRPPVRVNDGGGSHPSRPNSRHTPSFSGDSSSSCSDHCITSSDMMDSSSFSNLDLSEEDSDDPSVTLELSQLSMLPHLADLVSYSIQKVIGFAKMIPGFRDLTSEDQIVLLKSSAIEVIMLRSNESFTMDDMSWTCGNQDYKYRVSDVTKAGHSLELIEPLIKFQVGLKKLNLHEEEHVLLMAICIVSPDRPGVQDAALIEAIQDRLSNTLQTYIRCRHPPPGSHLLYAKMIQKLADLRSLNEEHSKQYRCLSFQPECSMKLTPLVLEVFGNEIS

O=C1c2c(O)ccc(Nc3ccc(CCO)cc3)c2C(=O)c2c([N+](=O)[O-])ccc(O)c21
inactive: [1] | [3] | [8] | [13] | [14] | [15] | [16]
active: [2] 34.2 µM | [4] 2.47 µM | [5] 15.4 µM | [6] 20 µM | [7] 31.3 µM | [9] 31.1 µM | [10] 3.43 µM | [11] 20 µM | [12] 20 µM

CO[Si](C)(CCC(F)(F)C(F)(F)C(F)(F)C(F)(F)C(F)(F)C(F)(F)F)OC
inactive: [1] | [2] | [17] | [3] | [4] | [6] | [7] | [8] | [10] | [18] | [11] | [12] | [13] | [14] | [15] | [16]

NC(O)(C(F)(F)F)C(F)(F)F
inactive: [1] | [2] | [17] | [3] | [4] | [6] | [7] | [8] | [19] | [10] | [11] | [13] | [14] | [15] | [16]

Cc1ccc(O)c(-n2nc3ccccc3n2)c1
inactive: [1] | [2] | [17] | [3] | [4] | [5] | [6] | [7] | [8] | [19] | [20] | [10] | [18] | [11] | [13] | [14] | [15] | [16]

O=C(F)C1(F)C(F)(F)C(F)(F)C(F)(F)C(F)(F)C1(F)F
inactive: [1] | [17] | [3] | [4] | [6] | [7] | [8] | [9] | [10] | [11] | [12] | [13] | [14] | [15] | [16]

CC(C)(C)c1cc(CCC(=O)NCCCCCCNC(=O)CCc2cc(C(C)(C)C)c(O)c(C(C)(C)C)c2)cc(C(C)(C)C)c1O
inactive: [1] | [3] | [4] | [6] | [7] | [8] | [19] | [9] | [20] | [10] | [12] | [13] | [14] | [15] | [16]
active: [5] 3.25 µM | [11] 0.121 µM

C=CC(=O)OCC(F)(F)C(F)(F)C(F)(F)C(F)(F)C(F)(F)C(F)(F)C(F)(F)C(F)F
active: [19] 5.95 µM and 19.2 µM
inactive: [1] | [17] | [3] | [4] | [6] | [7] | [8] | [10] | [11] | [12] | [13] | [14] | [15] | [16]

NC(=O)C(F)(F)C(F)(F)C(F)(F)C(F)(F)C(N)=O
inactive: [1] | [17] | [3] | [4] | [6] | [7] | [8] | [9] | [10] | [11] | [12] | [13] | [14] | [15] | [16]

FC(F)(F)C(F)(F)C(F)(F)C(F)(F)C(F)(F)C(F)(F)CC[Si](Cl)(Cl)Cl
inactive: [1] | [17] | [3] | [4] | [6] | [7] | [8] | [19] | [10] | [18] | [11] | [12] | [13] | [14] | [15] | [16]

O=S(=O)(OCC(F)(F)F)C(F)(F)C(F)(F)C(F)(F)C(F)(F)F
inactive: [1] | [17] | [3] | [4] | [6] | [7] | [8] | [10] | [11] | [12] | [13] | [14] | [15] | [16]

CCOC(=O)CC(=O)C(F)(F)C(F)(F)F
inactive: [1] | [17] | [3] | [4] | [6] | [7] | [8] | [19] | [20] | [10] | [18] | [11] | [12] | [13] | [14] | [15] | [16]

NC(=O)C(F)(F)C(F)(F)C(F)(F)F
inactive: [1] | [17] | [3] | [4] | [6] | [7] | [8] | [9] | [10] | [18] | [11] | [12] | [13] | [14] | [15] | [16]

O=C(O)C(F)(F)OC(F)(F)C(F)(F)OC(F)(F)C(F)(F)OC(F)(F)F
active: [4] 2.78 µM and 3.97 µM and 11.8 µM | [10] 9.98 µM | [11] 7.49 µM
inactive: [1] | [17] | [3] | [6] | [7] | [8] | [20] | [10] | [18] | [11] | [12] | [13] | [14] | [15] | [16]
